Results published in PubChem BioAssay AID651812 (National Center for Advancing Translational Sciences (NCATS), 2012).
Among all 2,100 compounds or so, about 650 (31%) were called active. Inconclusive results (about 16%) are left out. Calls come from the whole dose curve; as a rule, active = well fitted inhibition curve with a large enough effect; inconclusive = small, poorly fitted or top-dose-only effect; inactive = flat fitted curve, though single readings scatter. This is one part of the list. Where a call stands in place of a potency, no number is given.

Assay: qHTS for inhibitors of Vif-A3G interactions: Cherry picks; note: nearly all actives have a fitted effect of over 80% in size
Conditions: HeLa A3G-eYFP + Vif (tagged APOBEC3G with the HIV-1 protein that degrades it), 24 h; Potency: eYFP fluorescence increase; series mostly up to 36.9 µM
From the text: The recent discovery and characterization of host restriction factors, which provide a potent defense to invading retroviruses, has provided new targets for antiviral drug development. APOBEC3G (A3G) and APOBEC3F (A3F) are potent cytidine deaminases that block HIV-1 replication; HIV-1 expresses the Vif protein, which counteracts A3G and A3F by binding to them and inducing their proteasomal degradation. The Vif-A3G and Vif-A3F interactions provide two potential targets for development of small molecules which can interfere with the ability of Vif to degrade A3G or A3F. […] To identify inhibitors that can interfere with Vif mediated degradation of A3G and A3F, we have developed Hela cell lines that stably express A3G or A3F tagged with eYFP at the C-terminal end (A3G-eYFP or A3F-eYFP, respectively) and Vif. In the absence of an inhibitor, Vif induces degradation of A3G-eYFP and A3F-eYFP, and the cells are not fluorescent. In the presence of an inhibitor, it is expected that Vif will be unable to degrade A3G-eYFP and/or A3F-eYFP, resulting in an increase in yellow fluorescence. In this assay, Vif A3G was screened against the cherry picks ordered from the MLSMR. NIH Chemical Genomics Center [NCGC] NIH Molecular Libraries Probe Centers Network [MLPCN] MLPCN Grant: MH093245 Assay Submitter (PI): Vinay Pathak, National Cancer Institute
A3G-Vif cells were harvested from T225 flask and resuspended in phenol free OPTI-MEM medium with 5% FBS. Then 5 uL of 140,000 cells/mL resuspended cells was dispensed into each well of low base Aurora COC 1,536-well plates (black walled, clear bottom) using a Multidrop Combi dispenser. After overnight culture at 37 deg C with 5% CO2, a total of 23 nL of compounds at 5 selected concentrations from the NPC or positive control (2 mM stock of MG132) in DMSO was transferred to each well of the assay plate using a pintool (Kalypsys, San Diego, CA), and the plates were further incubated at 37 deg C with 5% CO2 for 24 hours. After that, the plates were measured on Acumen Explorer (TTP Lab Tech). The fluorescence was detected by 488 nm/Ex and […].
Potency is the fitted concentration of half-maximal effect.

SMILES | Potency
CC(=O)c1cccc(-c2ccnc3c2CC(C(=O)NCC2CC2)O3)c1 (stereo not drawn) | inactive
c1ccc2[nH]c(NN=C3CCCCCC3)nc2c1 | inactive
CC(=O)Nc1sc2c(c1-c1nc3ccccc3s1)CCN(C(C)C)C2 | 18.4 µM (active)
Cc1c(CCCl)c(Cl)n2c(nc3ccccc32)c1C#N | inactive
CO/N=C\CC(=O)Nc1ccc(Oc2ccccc2)cc1 | inactive
O=C(/C=C/c1ccco1)NC(=S)Nc1ccc(N2CCCC2)cc1 | inactive
COc1ccc(C)cc1NCc1cc(=O)oc2cc(-c3ccccc3)c(O)cc12 | inactive
CCn1c2ccccc2c2cc(NC(=O)CNCc3ccccc3OC)ccc21 | inactive
COC(=O)c1cccc(NS(=O)(=O)c2ccc(OC)cc2)c1C | inactive
O=C1/C(=C\c2ccc(O)cc2)SC(=S)N1Cc1ccccc1 | inactive
COc1cccc(Cn2c3ccc(NC(=O)CCc4ccc(F)cc4)cc3c(=O)n2C)c1 | inactive
Cc1ccc2c(c1)Oc1ccc(NC(=O)CCl)cc1C(=O)N2 | inactive
CCCN1C(=O)/C(=C\C=C2\N(CC)c3ccccc3C2(C)C)SC1=S | 3.26 µM (active)
COc1cc(/C=N/Nc2cc(C)nc(NS(=O)(=O)c3ccccc3)n2)ccc1O | inactive
CCN1CCN(c2c(/C=C3\SC(=S)N(Cc4ccco4)C3=O)c(C)c(C#N)c(=O)n2C)CC1 | 18.4 µM (active)
Cc1c(C)n(Cc2ccccc2)c2ccc(C(=O)NCc3ccco3)cc12 | inactive
O=C(N/N=C/c1ccco1)c1cc(-c2ccncc2)nc2ccccc12 | inactive
CCOC(=O)CSc1nc2c(c(=O)[nH]1)C(C)(CC)Cc1ccccc1-2 (stereo not drawn) | inactive
COc1ccc(C(=O)/C=C2/c3ccccc3CC(C)(C)N2C)cc1 | inactive
Cc1cc(SCC(=O)c2cccs2)nc2ccccc12 | inactive
Cn1c(=O)[nH]c(=O)c2c1nc(Br)n2Cc1cccc(Br)c1 | inactive
CC(C)(C)c1ccc(C(=O)C[n+]2cccc3cc(Cl)ccc32)cc1 | 20.6 µM (active)
Cc1cccc(N2CCN(Cc3cn(C)nc3-c3ccccc3F)CC2)n1 | inactive
Cc1cccc(C)c1OCC(=O)N/N=C/c1ccc2c(c1)OCO2 | inactive
Nc1nc(SCc2ccc(Cl)cc2Cl)nc2nc3c(cc12)CCCC3 | 23.1 µM (active)

SMILES | Potency
O=C1/C(=C/c2c[nH]c3ccccc23)CCC/C1=C\c1c[nH]c2ccccc12 | 18.4 µM (active)
CSc1nc2ccccc2cc1/C=C(\C#N)c1ccccc1 | inactive
NC(=S)N/N=C/c1cccc(O)c1O | inactive
Cc1ccc(CNC(=O)c2ccc3c(c2)NC(=O)C(CS(=O)(=O)Cc2cccc(C)c2)N3)cc1 (stereo not drawn) | 20.6 µM (active)
Nc1c(C(=O)c2ccccc2)sc2nsc(SCCN3CCOCC3)c12 | 16.4 µM (active)
C/C(=N\NC(=S)NCc1ccccc1)c1cccs1 | inactive
CC(=O)c1cccc(-c2ccnc3c2CC(C(=O)Nc2ccc(Cl)cc2)O3)c1 (stereo not drawn) | inactive
COc1cc2c(cc1OC)C1=CC(=O)C(=O)N1C(C)(C)C2 | 17.7 µM (active)
CCOc1cc(-c2nnc(SCC(=O)NCc3ccccc3)nc2-c2ccc(OC)c(OCC)c2)ccc1OC | inactive
O=C(c1ccccc1)C(CN1CCCCC1)c1ccccc1 (stereo not drawn) | inactive
COc1cc(/C=C2\SC(=Nc3ccccc3)NC2=O)cc(Cl)c1O | 20.6 µM (active)
Cc1ccc(CSc2nc(-c3ccc(C(C)(C)C)cc3)nc3cc(=O)[nH]n23)cc1 | inactive
O=C(NCc1ccco1)C1Cc2c(-c3cccc(F)c3)ccnc2O1 (stereo not drawn) | inactive
COc1cc2c(cc1OC)C(C)N(C(=O)c1cc(Cl)nc(Cl)c1)CC2 (stereo not drawn) | inactive
COc1ccc(-c2cc(NC=O)c3ncc(-c4ccc(OC)c(OC)c4)n3c2)cc1OC | inactive
CC(C)Cn1c(N)c(C(=O)COC(=O)c2ccc([N+](=O)[O-])o2)c(=O)n(C)c1=O | inactive
CC(=Nc1ccccc1)C1=C(O)C(Cc2ccccc2)NC1=O (stereo not drawn) | inactive
Clc1ccc2c(c1)C(C1=NCCN1)c1ccccc1CS2 (stereo not drawn) | inactive
O=C(N/N=C/c1ccc([N+](=O)[O-])o1)c1cc(-c2ccc(-c3ccccc3)cc2)nc2ccccc12 | inactive
COc1ccc(CN2C(=O)C(C)Nc3ncnc(N4CCc5ccccc5C4)c32)cc1 (stereo not drawn) | inactive
CCOc1cc(/C=C(\C#N)c2nc(-c3cccs3)c(NC(C)=O)s2)ccc1O | 23.1 µM (active)
Cc1ccc(/C=N/NC(=O)c2cc(-c3ccccc3)nc3ccccc23)o1 | inactive
CCOc1ccc(S(=O)(=O)N(CC(=O)N/N=C/c2ccc(-c3ccc([N+](=O)[O-])cc3)o2)c2ccccc2)cc1 | inactive
NNC(=O)c1cc2sccc2s1 | inactive
Cc1ccc(C(=O)NC(=C(Cl)Cl)S(=O)(=O)c2ccc(Cl)cc2)cc1 | inactive

SMILES | Potency
COc1cc(N2CCCC2)c(OC)cc1/C=C1/NC(=S)NC1=O | 2.5 µM (active)
COc1ccc(C)c(Cn2c(-c3nonc3N)nc3ccccc32)c1 | inactive
CN1/C(=C\C=C(/C#N)C(=O)Nc2ccccc2F)C(C)(C)c2ccccc21 | 9.2 µM (active)
COc1cc(C(=O)N/N=C/C2CC=CCC2)cc(OC)c1OC (stereo not drawn) | inactive
CCOc1ncccc1C(=O)NCc1ccc(OC)cc1 | inactive
O=[N+]([O-])c1ccc(N/N=C/c2c[nH]c3ccccc23)cc1 | 11.6 µM (active)
Cc1ccc(C)c(C2NC(=O)c3ccccc3N2)c1 (stereo not drawn) | inactive
O=C(NC(=S)N1CCN(c2ccccn2)CC1)c1ccccc1 | inactive
CC(C)CC[n+]1ccccc1/C=C/c1ccc(N(C)C)cc1 | 20.6 µM (active)
CCOc1cc(/C=C/C(=O)c2ccc(OC)c(CN3CCOCC3)c2)cc(Br)c1O | 18.4 µM (active)
CCCCN(CCC(=O)O)c1ccc(/C=C/c2ccnc3ccccc23)cc1 | 18.4 µM (active)
COc1cc(/C=N/Nc2ccc(Cl)nn2)cc(OC)c1O | inactive
O=C(N/N=C/c1ccc([N+](=O)[O-])o1)c1sc2ccccc2c1Cl | 18.4 µM (active)
O=[N+]([O-])c1ccccc1C=NNC(=S)NN=Cc1ccccc1[N+](=O)[O-] | inactive
O=C1N/C(=N\N=C\c2ccco2)SC1Cc1ccccc1[N+](=O)[O-] (stereo not drawn) | inactive
COc1ccc(/C=N/NC(=O)c2ccccc2Cl)cc1CSc1nc2ccccc2s1 | inactive
CCOC(=O)C1=C(C)N=c2sc(=Cc3cc(Cl)c(OCC(=O)O)c(Cl)c3)c(=O)n2C1c1cccc(OC)c1 (stereo not drawn) | inactive
C(=Cc1c[nH]c2ccccc12)c1nccc2ccccc12 | 18.4 µM (active)
N#CC1=C(N)Oc2cc(N)ccc2C1C1CC=CCC1 (stereo not drawn) | inactive
Cc1ccc(C(=O)NN(C)c2nc3ccccc3nc2C(F)(F)F)cc1 | inactive
CCN(CC)c1ccc(/C=C/C(=O)c2ccc(Br)cc2)cc1 | 25.9 µM (active)
CN1C2=CC=CC=CC2=[N+](C)C12C([N+](=O)[O-])=CC(=[N+]([O-])[O-])C=C2[N+](=O)[O-] (stereo not drawn) | inactive
CCCOc1ccc(N)cc1N | inactive
CCn1c2ccccc2c2c3ncc4cccn4c3ccc21 | 23.1 µM (active)
CCc1ccc(NC(=O)/C(C#N)=C/c2cc3ccc(C)cc3nc2N2CCOCC2)cc1 | 14.6 µM (active)

SMILES | Potency
CCCCCS(=O)(=O)c1oc(-c2cccs2)nc1S(=O)(=O)c1ccc(C)cc1 | inactive
COC(=O)[C@@]1(Cc2ccccc2)[C@@H]2C(=CC(=O)[C@H]2CC(=O)C(=O)N(C)C)CN1C(=O)c1ccccc1 | inactive
Cc1ccc(C=NNC(=O)c2cc(-c3cccnc3)nc3ccccc23)o1 | inactive
Cc1ccc(N=Cc2c(O)n(-c3nccs3)c(=O)c3ccccc23)c(C)c1 | 16.4 µM (active)
Cc1ccc(NC(=S)N=Nc2c(O)n(C)c3ccc(S(=O)(=O)N4CCOCC4)cc23)cc1 | inactive
C=C1C(=O)O[C@H]2C1CC[C@@](C)(O)C13C=CC(C)(C21)C1(C3)C(=O)O[C@@H]2C3C(C)=CCC3[C@](C)(O)C[C@H](OC(C)=O)C21 (stereo partly drawn) | inactive
CCN(C)c1ccc(/C=N\n2nnnc2N)cc1 | inactive
CCCCN1C(=O)/C(=C/C=C2/CC(C)(C)CN2C)SC1=S | inactive
CCN(CC)c1ccc(/C=C/c2ccnc3ccccc23)cc1 | 23.1 µM (active)
COCCN1C(=O)/C(=C/c2ccc(N3CCCC3)cc2C)SC1=S | 2.59 µM (active)
CCOC(=O)c1cc(-c2ccccc2C)n(CC2CC(c3ccc(OC)cc3)=NO2)n1 (stereo not drawn) | inactive
CC(O)CN(CC(C)O)c1ccc2c(c1)Cc1cc([N+](=O)[O-])ccc1-2 (stereo not drawn) | 3.26 µM (active)
CCOc1ccccc1OCC(=O)N/N=C(\C)Cc1ccc(OC)cc1 | inactive
COc1ccccc1C(=O)Nc1ccc2c(c1)CN(C(=O)CSC)CC2 | inactive
COc1ccc(C(=O)Nc2cc(C(C)=O)c(/C=C/N(C)C)oc2=O)cc1 | 15.8 µM (active)
CN(C)c1ccc(/C=C/c2ccnc3ccccc23)c(N)c1 | 18.4 µM (active)
CC1=NOC(=O)/C1=C\c1ccc(-c2ccc(Br)cc2)o1 | inactive
CCOc1ccccc1NC(=O)Cn1nnc(C(=O)NCc2cccs2)c1N | inactive
CCCCCCc1cc2cc(-c3nnc(-c4ccccc4OC)o3)c(=O)oc2cc1O | 3.53 µM (active)
COc1cc(/C=C(\C#N)c2nc3ccccc3[nH]2)cc(Cl)c1OCc1ccccc1Cl | 18.4 µM (active)
Cc1c(N=C2N=C(NC(=O)c3cccs3)c3ccccc32)c(=O)n(-c2ccccc2)n1C | 14 µM (active)
CC(=O)Nc1sc(C)c(C)c1C(=O)OCC(=O)Nc1ccccc1 | 20.6 µM (active)
CCN(CC)c1ccc2cc(-c3nc(-c4cc(OC)c(OC)c(OC)c4)no3)c(=O)oc2c1 | 0.58 µM (active)
